From PubChem BioAssay
KDM5B inh = blocks human KDM5B histone demethylase activity; 220,000 tested, 2.6% active; AID 1347165; KDM5B demethylase, FDH-coupled NADH fluorescence (FDH is formaldehyde dehydrogenase); Potency, µM (titrated, usually from 57.7 µM), usual class: inhibitors; Q9UGL1; active = well fitted inhibition curve with a large enough effect; also: 0% is about no effect; nearly all actives have a fitted effect of over 70% in size
Target sequence (Q9UGL1 whole entry, looked up): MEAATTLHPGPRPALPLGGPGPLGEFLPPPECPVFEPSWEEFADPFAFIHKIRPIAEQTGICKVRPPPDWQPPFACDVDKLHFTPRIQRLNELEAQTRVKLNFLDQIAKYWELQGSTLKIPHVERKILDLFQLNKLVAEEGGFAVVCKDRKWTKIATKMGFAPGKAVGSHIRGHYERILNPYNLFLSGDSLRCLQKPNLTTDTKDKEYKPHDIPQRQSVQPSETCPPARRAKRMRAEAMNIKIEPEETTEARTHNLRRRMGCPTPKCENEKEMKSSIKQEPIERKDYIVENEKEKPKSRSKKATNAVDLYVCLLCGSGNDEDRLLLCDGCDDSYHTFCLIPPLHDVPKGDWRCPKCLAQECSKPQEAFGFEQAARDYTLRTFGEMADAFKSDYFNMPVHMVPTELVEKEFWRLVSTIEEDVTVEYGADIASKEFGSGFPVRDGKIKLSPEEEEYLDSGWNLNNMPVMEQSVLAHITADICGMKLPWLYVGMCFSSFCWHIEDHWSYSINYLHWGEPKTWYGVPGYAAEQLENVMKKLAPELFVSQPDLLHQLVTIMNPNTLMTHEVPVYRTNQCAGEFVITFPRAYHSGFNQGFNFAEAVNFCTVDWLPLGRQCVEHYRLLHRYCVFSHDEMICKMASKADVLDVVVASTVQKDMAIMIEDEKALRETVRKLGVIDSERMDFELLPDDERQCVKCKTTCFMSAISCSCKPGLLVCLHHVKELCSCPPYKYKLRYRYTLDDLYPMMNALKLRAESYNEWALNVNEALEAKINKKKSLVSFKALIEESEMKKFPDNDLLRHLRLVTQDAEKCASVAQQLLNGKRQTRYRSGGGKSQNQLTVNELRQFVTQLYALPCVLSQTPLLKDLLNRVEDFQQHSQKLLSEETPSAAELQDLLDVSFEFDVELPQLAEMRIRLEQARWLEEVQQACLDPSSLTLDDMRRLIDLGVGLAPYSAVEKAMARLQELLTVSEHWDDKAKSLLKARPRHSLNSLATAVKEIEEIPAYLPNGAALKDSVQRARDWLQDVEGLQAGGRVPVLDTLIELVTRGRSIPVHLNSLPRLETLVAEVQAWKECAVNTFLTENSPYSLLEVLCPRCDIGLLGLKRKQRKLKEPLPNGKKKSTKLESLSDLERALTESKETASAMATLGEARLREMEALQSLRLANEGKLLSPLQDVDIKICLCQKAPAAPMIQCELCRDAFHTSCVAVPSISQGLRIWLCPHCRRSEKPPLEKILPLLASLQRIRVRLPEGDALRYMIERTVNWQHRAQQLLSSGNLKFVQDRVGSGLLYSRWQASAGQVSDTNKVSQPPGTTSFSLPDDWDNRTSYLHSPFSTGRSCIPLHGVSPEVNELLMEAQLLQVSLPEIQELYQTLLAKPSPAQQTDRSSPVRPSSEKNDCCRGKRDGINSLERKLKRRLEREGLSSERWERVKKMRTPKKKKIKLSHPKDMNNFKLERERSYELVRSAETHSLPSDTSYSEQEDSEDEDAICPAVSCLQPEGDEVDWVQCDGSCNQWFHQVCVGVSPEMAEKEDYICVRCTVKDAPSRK
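Compound dilutions met 200 nM (final) KDM5BΔAP for 10 min at room temperature before substrate addition. The substrate mix held 12.5 µM H3K4me3 with cofactors 25 µM α-ketoglutarate and 50 µM Fe²⁺. NADH signal gain over 30 min defined activity.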
* hit, by the source's call. Many of the other results were omitted from the sample, so hits are more common in it than they were. Potency is read from the fitted curve at half-maximal effect.

How did COc1ccc(-c2cccc(C(=O)O)c2)cc1 do in these assays?
KDM5B inh: inactive

How did O=C(c1ccccn1)N1CCC2(CC1)NC(=O)N(Cc1ccc(F)cc1)C2=O do in these assays?
KDM5B inh: inactive

How did C=CCO[C@@H]1CCN2C(=O)c3cc(-c4ccccc4)ccc3NC(=O)[C@H]12 do in these assays?
KDM5B inh: inactive

What do the screens show for `O=C1CC2(CCN(Cc3ccsc3)CC2)Oc2ccccc21`?
KDM5B inh: 35µM*

How did COc1ccc(C(=O)N2CCc3c([nH]c4ccccc34)C2C(F)(F)F)cc1 (configuration not stated) do in these assays?
KDM5B inh: inactive

What do the screens show for `O=c1c2ccccc2cnn1Cc1coc(-c2ccccc2)n1`?
KDM5B inh: inactive

What do the screens show for `CCCCCN(CCCCC)C(=S)Nc1ccc(Br)cc1Cl`?
KDM5B inh: inactive

How did O=S(=O)(c1ccc(=S)[nH]n1)C1CCCCC1 do in these assays?
KDM5B inh: inactive

How did CN(C)[C@H]1CN(C(=O)c2cccc(NCc3ccc(F)cc3)c2)C[C@@H]1O do in these assays?
KDM5B inh: inactive

How did CC(C)CN(C)C(=O)c1cc(-c2cnn(C(C)C)c2)nc2cc(F)ccc12 do in these assays?
KDM5B inh: 28µM*

Results for Cc1ccccc1NC(=O)c1ncoc1-c1cccs1 ?
KDM5B inh: inactive

What do the screens show for `Cc1noc(-c2ccc3c(c2)OCO3)c1C(=O)NCc1ccccc1`?
KDM5B inh: 28µM*

What do the screens show for `O=C(CN1CCCCC1)Nc1nc(-c2ccccc2)c(-c2ccccc2)s1`?
KDM5B inh: inactive

How did CCn1cnc2c1c(=O)n(CC(=O)OC1CCCCC1)c(=O)n2Cc1ccccc1 do in these assays?
KDM5B inh: inactive

Results for CC(C)=CCCC(C)[N+]1(C)CCCCC1 (configuration not stated) ?
KDM5B inh: inactive

Results for CCCc1ccc(C(NC(=O)Cn2c(=O)c3c(ncn3C)n(C)c2=O)C(C)C)cc1 (configuration not stated) ?
KDM5B inh: inactive

Results for OCCNCc1ccc(-c2ccccc2)o1 ?
KDM5B inh: inactive

What do the screens show for `CC(C)CNC(=O)CSc1nc(-c2ccccc2)[nH]c1S(=O)(=O)c1ccccc1`?
KDM5B inh: inactive

How did CC(C)Oc1ccc(CNC(=O)Cn2ncn3nc(-c4cccs4)cc3c2=O)cc1 do in these assays?
KDM5B inh: inactive

How did COc1ccc(CC(=O)N[C@H]2[C@H](O)[C@H](O)C[C@@H]2c2ccc(N3CCOCC3)nc2)cc1 do in these assays?
KDM5B inh: 32µM*

Results for OC1(CN2CCCCC2)CCN(Cc2cccc(F)c2F)C1 (configuration not stated) ?
KDM5B inh: inactive

What do the screens show for `O=C(NCc1cccs1)c1ccccn1`?
KDM5B inh: inactive

How did CCC12CN(C(C)=O)CC(CC)(CN(C(C)=O)C1)C2=O do in these assays?
KDM5B inh: inactive

What do the screens show for `O=C(c1cc(=O)c2cc(F)ccc2o1)N(Cc1cccs1)c1ccccn1`?
KDM5B inh: inactive

How did CCOc1ccc(-c2cc3c(=O)n(CCNC(=O)Cc4ccccc4C)ccn3n2)cc1 do in these assays?
KDM5B inh: 22µM*

Results for COc1ccccc1CNC(=O)c1sc(NC2CCCC2)nc1C ?
KDM5B inh: inactive

Results for O=C(Cc1cccc2ccccc12)NCCc1ccccn1 ?
KDM5B inh: inactive

What do the screens show for `CC(C)(C)c1csc(NC(=O)C2CCN(c3ccc(C#N)cn3)CC2)n1`?
KDM5B inh: inactive

How did C=CCNC(=O)NC(C)CC (configuration not stated) do in these assays?
KDM5B inh: inactive

What do the screens show for `COc1ccc(OC)c(CNC(=O)c2nccnc2N)c1`?
KDM5B inh: inactive

What do the screens show for `C/C(=N/Nc1ccc(S(=O)(=O)Nc2ccc(C)cc2C)cc1[N+](=O)[O-])c1ccc(Cl)s1`?
KDM5B inh: inactive

How did Cc1cc(Cl)ccc1Nc1nc(N)c(C(=O)c2ccc(F)cc2)s1 do in these assays?
KDM5B inh: inactive

Results for CCOc1ccccc1NC(=O)NC1CCN(c2nc(C)cc(C)n2)CC1 ?
KDM5B inh: inactive

Results for Cn1cccc1C(=O)N1CCC(Nc2cccnc2)C1 (configuration not stated) ?
KDM5B inh: inactive

Results for COc1ccc(Nc2cnc3ccc(-c4cccc(CO)c4)nn23)cc1 ?
KDM5B inh: inactive

Results for N#CC1(NC(=O)CSC2=Nc3ccccc3CS2)CCCCC1 ?
KDM5B inh: inactive

What do the screens show for `COc1ccc(CCc2nc3nccc(-c4cccnc4)n3n2)cc1OC`?
KDM5B inh: inactive

Results for O=C(Nc1cccc2ccccc12)O[C@@H]1CO[C@H]2[C@@H]1OC[C@@H]2NC(=S)Nc1ccc(Cl)cc1 ?
KDM5B inh: inactive

What do the screens show for `Cc1cc(C=O)c(C)n1CCc1ccc(Cl)cc1`?
KDM5B inh: inactive

How did Cc1cccc(CCNC(=O)c2ccc3c(Cl)c4c(nc3c2)CCCC4)c1 do in these assays?
KDM5B inh: inactive

How did Cc1ccc(C#N)c(N2CC[C@@]3(O)CCN(S(=O)(=O)N(C)C)C[C@H]3C2)n1 do in these assays?
KDM5B inh: 28µM*

Results for O=C(NCc1ccc(CN2CCOCC2)cc1)c1cnn(-c2ccccc2)c1 ?
KDM5B inh: inactive

How did O=C(c1cccc(C(F)(F)F)c1)N1CCC(n2cnnc2C2CC2)CC1 do in these assays?
KDM5B inh: inactive

What do the screens show for `O=C(NCCCN1CCCC1)c1ccc(-c2ccc(N3CCCCC3)nc2)cc1`?
KDM5B inh: 22µM*

Results for COc1ccc(C(=O)NCCn2ccn3nc(-c4ccc(C)cc4C)cc3c2=O)cc1F ?
KDM5B inh: inactive

What do the screens show for `Cc1ccc(CSc2nc3c(cnn3CCO)c(=O)[nH]2)cc1`?
KDM5B inh: inactive

What do the screens show for `O=c1ncn(Cc2ccccc2)c2ccc(-c3ccsc3)nc12`?
KDM5B inh: 35µM*

What do the screens show for `O=C(CCc1ncc(-c2ccc(Cl)cc2)o1)Nc1ccc(F)cc1`?
KDM5B inh: inactive

How did O=C1NC(C(=O)O)=CC(c2cc(Cl)ccc2Cl)N1 (configuration not stated) do in these assays?
KDM5B inh: inactive

What do the screens show for `COc1cc(OC)cc(C(=O)/C(=C\c2ccco2)c2nc3ccccc3o2)c1`?
KDM5B inh: inactive

Results for COC1CCN(C(=O)C2(C)CN(Cc3ccccc3)Cc3ccc(Nc4ccccc4)nc32)CC1 (configuration not stated) ?
KDM5B inh: 32µM*

How did O=C(Cc1ccccc1)N1CCC2(CC1)CN(c1ccncn1)CC2CO (configuration not stated) do in these assays?
KDM5B inh: inactive

How did COc1ccc(-c2noc(CCC(=O)N3CCc4sccc4C3c3cccs3)n2)cc1OC (configuration not stated) do in these assays?
KDM5B inh: inactive

How did NC(=O)c1cccc(C(=O)Nc2cccc3cccnc23)c1 do in these assays?
KDM5B inh: inactive

Results for COc1cc(-c2ccnc(-c3nnc(C)n3Cc3ccncc3)c2)ccn1 ?
KDM5B inh: inactive

Results for CCOc1ccc(-c2cc3c(=O)n(CC(=O)NCc4ccccc4)ccn3n2)cc1 ?
KDM5B inh: inactive

How did CC(=O)c1c(C)nn(CC(=O)NC2CC(c3nnc(CN(C)C)n3C)C2)c1C (configuration not stated) do in these assays?
KDM5B inh: inactive

How did CC1Oc2ccc(NC(=O)c3cccs3)cc2CN(Cc2ccc(F)cc2)C1=O (configuration not stated) do in these assays?
KDM5B inh: inactive
